Data from PubChem BioAssay (NCATS).
Several values for one entry are separate records, joined by “and”; a condition that tells them apart may be missing. Equal entries are not always repeated. Records with an inconclusive call do not appear. Activity calls are given as the source filed them. Unless noted, calls follow the shape of the dose curve; as a rule, active = well fitted curve in the direction sought with a large enough effect; inconclusive = small, poorly fitted or top-dose-only effect, or another doubt; inactive = no such curve, though single readings can be large; an effect the other way counts as inactive or inconclusive.

Key:
[1] = qHTS assay for measurement of the activity of small molecule inhibitors on Zika virus induced Caspase-3 activity in human astrocytoma cells (AID 1224859); also: potency is read from the fitted curve at half-maximal effect
Method in brief: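 In SNB-19 cells plated at 250 cells/well and grown 16-20 h, compounds were applied 1 h before ZIKV (2 FFU/cell). Six hours later caspase-3/7 luminescence was recorded.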

[2] = qHTS Screen of the MIPE 4.0 Collection Against Ewings Sarcoma (RDES) (AID 1259252); also: potency is read from the fitted curve at half-maximal effect; nearly all actives have a fitted effect of over 35% in size
Method in brief: (§1)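 Here, cells in 5% FBS RPMI were exposed for two days (48 h) to compound dilutions added four hours after plating. ATP-based CellTiter-Glo luminescence measured viability, normalized to vehicle and no-cell blanks.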

[3] = qHTS Screen of the MIPE 4.0 Collection Against Ewings Sarcoma (TC71) (AID 1259253); also: nearly all actives have a fitted effect of over 40% in size; also: potency is read from the fitted curve at half-maximal effect
Method in brief: as §1

[4] = qHTS Screen of the MIPE 4.0 Collection Against Ewings Sarcoma (EW8) (AID 1259255); also: nearly all actives have a fitted effect of over 35% in size; also: potency is read from the fitted curve at half-maximal effect
Method in brief: as §1

[5] = qHTS Screen of the MIPE 4.0 Collection Against Ewings Sarcoma (TC32) (AID 1259256); also: nearly all actives have a fitted effect of over 45% in size; also: potency is read from the fitted curve at half-maximal effect
Method in brief: as §1

[6] = Identifying Small Molecule Inhibitors of Pancreatic Cancer Stem Cells (SN12C, Adherent) (AID 1259358);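 also: potency is read from the fitted curve at half-maximal effect; cell survival measured after 48 h of compound exposure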
Method in brief: (§2)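 Luminescent ATP readout (CellTiter-Glo) quantifies surviving cells after a 48 h drug incubation. Normalization uses DMSO wells as no inhibition and media-only wells as full inhibition; bortezomib served as positive control.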

[7] = Identifying Small Molecule Inhibitors of Pancreatic Cancer Stem Cells (SN12C, Spheroid) (AID 1259360); settings: Potency: SN12C spheroid viability; also: potency is read from the fitted curve at half-maximal effect
Method in brief: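 Spheroids grown 14 days in stem cell media on hydrogel-coated nonadherent plates; 2D lines seeded directly. Compounds added after 4 h attachment, 48 h at 37C, 5% CO2; CellTiter-Glo luminescence normalized to DMSO (no inhibition) and no-cell wells (full inhibition).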

[8] = Identifying Small Molecule Inhibitors of Pancreatic Cancer Stem Cells (A278, Adherent) (AID 1259361); also: nearly all actives have a fitted effect of over 35% in size
Method in brief: as §2

[9] = P-glycoprotein substrates identified in KB-3-1 adenocarcinoma cell line, qHTS therapeutic library screen (AID 1346986);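 also: potency is read from the fitted curve at half-maximal effect; potency is for cytotoxicity meaning loss of cell viability; nearly all actives have a fitted effect of over 60% in size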
Method in brief: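 Using luminescence to quantify ATP, parental and P-gp-overexpressing KB cells were compared after 72 h compound titration. KB-8-5-11 was also run with the P-gp inhibitor tariquidar.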

[10] = P-glycoprotein substrates identified in KB-8-5-11 adenocarcinoma cell line, qHTS therapeutic library screen (AID 1346987); also: nearly all actives have a fitted effect of over 65% in size; also: potency is read from the fitted curve at half-maximal effect
Method in brief: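 In this qHTS, P-gp-rich KB-8-5-11 cells received library compounds across a concentration range. Viability was quantified by luminescence after 72 h at 37 degree C.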

[11] = NS1 protein of Zika virus - qHTS assay to identify small molecule inhibitors in human HEK 293 cells (AID 1347053); also: nearly all actives have a fitted effect of over 55% in size; also: potency is read from the fitted curve at half-maximal effect
Method in brief: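 Read-out is a two-antibody TR-FRET for ZIKV NS1, normalized between uninfected cells and infected cells. Compound added 1 h before MR766 infection at MOI 0.5; human HEK 293 cells incubated 24 h, 37 C.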

[12] = Natriuretic polypeptide receptor (hNpr1) antagonism - Pilot counterscreen GloSensor control cell line (AID 1347045; calls by dose curve; also: series mostly up to about 38 µM)
Method in brief: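 HEK293 cGMP-sensor cells; 2% GloSensor reagent 2 h RT; LOPAC compounds in 1:5 titrations 30-50 min; 50 uM SNP 20 min; luminescence pre-read and post-read.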

[13] = molecular target: Atrial natriuretic peptide receptor 1 (Homo sapiens) (UniProt P16066); assay: Natriuretic polypeptide receptor (hNpr1) antagonism - Pilot screen (AID 1347049; calls by dose curve;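 also: HEK293 cells with hNpr1 and GloSensor cGMP luciferase stimulated by 0.1 nM hNppA; agonist-evoked cGMP luminescence read 20 min after hNppA addition; potency is read from the fitted curve at half-maximal effect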)
Chain of Atrial natriuretic peptide receptor 1 (Homo sapiens) (P16066 whole entry, looked up): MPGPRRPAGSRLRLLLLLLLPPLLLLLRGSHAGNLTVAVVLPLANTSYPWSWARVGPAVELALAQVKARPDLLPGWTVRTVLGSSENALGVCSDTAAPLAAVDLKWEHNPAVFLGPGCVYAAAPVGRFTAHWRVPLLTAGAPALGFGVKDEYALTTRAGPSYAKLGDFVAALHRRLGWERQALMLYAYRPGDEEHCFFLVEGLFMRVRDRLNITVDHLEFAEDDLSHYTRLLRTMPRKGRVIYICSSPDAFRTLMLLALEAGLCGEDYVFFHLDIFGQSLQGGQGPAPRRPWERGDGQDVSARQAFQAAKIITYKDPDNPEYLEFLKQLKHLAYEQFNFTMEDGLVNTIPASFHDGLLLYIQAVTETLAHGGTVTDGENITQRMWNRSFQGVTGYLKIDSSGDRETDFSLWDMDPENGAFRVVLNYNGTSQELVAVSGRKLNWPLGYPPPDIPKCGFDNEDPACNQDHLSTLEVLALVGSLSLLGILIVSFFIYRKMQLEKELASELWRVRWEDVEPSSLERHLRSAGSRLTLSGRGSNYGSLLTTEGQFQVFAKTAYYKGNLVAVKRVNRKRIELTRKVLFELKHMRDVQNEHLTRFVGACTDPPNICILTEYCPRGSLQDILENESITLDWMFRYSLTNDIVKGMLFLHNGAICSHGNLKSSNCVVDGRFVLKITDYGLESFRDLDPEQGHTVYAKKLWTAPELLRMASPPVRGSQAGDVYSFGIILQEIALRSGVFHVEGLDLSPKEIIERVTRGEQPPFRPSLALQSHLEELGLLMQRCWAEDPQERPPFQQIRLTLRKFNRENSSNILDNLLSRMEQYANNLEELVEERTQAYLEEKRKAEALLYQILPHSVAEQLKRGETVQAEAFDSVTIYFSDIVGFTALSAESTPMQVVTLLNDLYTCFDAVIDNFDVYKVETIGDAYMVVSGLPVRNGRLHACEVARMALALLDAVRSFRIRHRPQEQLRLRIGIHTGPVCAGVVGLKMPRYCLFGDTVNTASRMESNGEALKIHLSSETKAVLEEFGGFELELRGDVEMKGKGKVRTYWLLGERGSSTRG
Method in brief: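 Cells expressing receptor plus cGMP biosensor are seeded and incubated overnight at 37C, then loaded with GloSensor reagent (2% final) at room temperature for 2 h. Library compounds go on for 30 min. A pre-read precedes agonist (hNppA, 0.1 nM final) and a 20-min readout.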

[14] = molecular target: Tyrosine-protein phosphatase non-receptor type substrate 1 (Homo sapiens) + Leukocyte surface antigen CD47 (Homo sapiens) (UniProt P78324+Q08722); assay: CD47-SIRPalpha protein protein interaction - LANCE assay qHTS validation (AID 1347057; active = well fitted curve in the direction sought with a large enough effect in the signal ratio, with a control signal flat, not every such curve was filed as active; the % refers to the signal ratio; also: series mostly up to about 38 µM)
Chain of Tyrosine-protein phosphatase non-receptor type substrate 1 (Homo sapiens) + Leukocyte surface antigen CD47 (Homo sapiens) (P78324 whole entry, looked up, the tested form may be a part): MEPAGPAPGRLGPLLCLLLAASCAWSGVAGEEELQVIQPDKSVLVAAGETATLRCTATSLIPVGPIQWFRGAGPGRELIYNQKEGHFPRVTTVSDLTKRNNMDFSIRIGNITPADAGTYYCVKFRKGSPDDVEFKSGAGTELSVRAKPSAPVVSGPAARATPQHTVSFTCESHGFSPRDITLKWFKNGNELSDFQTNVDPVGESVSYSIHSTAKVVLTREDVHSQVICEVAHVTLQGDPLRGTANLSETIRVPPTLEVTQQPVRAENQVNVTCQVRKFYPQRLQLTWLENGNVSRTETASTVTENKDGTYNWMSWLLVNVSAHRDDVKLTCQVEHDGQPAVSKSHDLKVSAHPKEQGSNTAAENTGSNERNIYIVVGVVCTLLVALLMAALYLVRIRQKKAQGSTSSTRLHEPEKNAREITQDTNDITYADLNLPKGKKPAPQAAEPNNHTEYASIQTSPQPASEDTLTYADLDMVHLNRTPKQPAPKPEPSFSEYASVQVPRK
Chain of Tyrosine-protein phosphatase non-receptor type substrate 1 (Homo sapiens) + Leukocyte surface antigen CD47 (Homo sapiens) (Q08722 whole entry, looked up, the tested form may be a part): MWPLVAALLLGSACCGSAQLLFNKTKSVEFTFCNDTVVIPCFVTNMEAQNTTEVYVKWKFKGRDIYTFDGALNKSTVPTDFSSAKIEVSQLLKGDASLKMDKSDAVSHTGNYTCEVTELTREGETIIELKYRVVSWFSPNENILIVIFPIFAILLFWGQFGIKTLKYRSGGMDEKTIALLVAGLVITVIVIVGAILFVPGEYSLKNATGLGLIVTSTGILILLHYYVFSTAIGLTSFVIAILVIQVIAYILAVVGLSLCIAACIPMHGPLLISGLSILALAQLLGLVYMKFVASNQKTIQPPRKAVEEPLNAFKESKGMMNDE
Method in brief: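 Inhibition of soluble CD47/SIRPalpha ectodomain association by titrated compounds, measured as 665/615 nm time-resolved FRET ratio after sequential 30 min room-temperature incubations.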

[15] = Identifying Small Molecule Inhibitors of Pancreatic Cancer Stem Cells (Panc1, Spheroid) (AID 1259359);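 also: potency is read from the fitted curve at half-maximal effect; compound exposure lasted 48 h before reading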
Method in brief: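 Cytotoxicity read by CellTiter-Glo luminescence after 48 h compound exposure at 37C; percent activity scaled between DMSO-treated cells and cell-free wells. Spheroid formats used cells pre-formed 14 days in stem cell media on hydrogel.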

## O=C(c1ccc(Nc2nccc(-c3cc4ccccc4s3)n2)cc1)N1CCC(N2CCCC2)CC1
[1]
  Potency: inactive
[2]
  Potency: 18.7 µM (active)
[3]
  Potency: 18.7 µM (active)
[4]
  Potency: 20.9 µM (active)
[5]
  Potency: 20.9 µM (active)
[6]
  Potency: 26.4 µM (active)
[7]
  Potency: 23.5 µM (active)
[8]
  IC50 (viability decrease): 18.7 µM (active)
[9]
  Potency: 6.51 µM (active)
[10]
  Potency: 8.33 µM (active) and 16.4 µM (active) and 20.6 µM (active)
[11]
  Potency: 6.62 µM (active)

## O=c1c2ccccc2nc2n1CCc1c-2[nH]c2ccccc12
[1]
  Potency: 7.94 µM (active)
[3]
  Potency: inactive
[4]
  Potency: inactive
[5]
  Potency: inactive
[10]
  Potency: inactive
[12]
  outcome: inactive
[13]
  Potency: 1.51 µM (active)
[11]
  Potency: inactive
[14]
  outcome: inactive

## CNC(=O)c1cc(Oc2ccc(NC(=O)Nc3cc(C(C)(C)C)nn3-c3ccc4ncccc4c3)c(F)c2)ccn1
[1]
  Potency: inactive
[2]
  Potency: 20.9 µM (active)
[3]
  Potency: 16.6 µM (active)
[4]
  Potency: 18.7 µM (active)
[5]
  Potency: 20.9 µM (active)
[15]
  Potency: 13.2 µM (active)
[10]
  Potency: 18.7 µM (active)
[11]
  Potency: inactive

## Cc1cc(C(=O)N2CCN(c3cccc(Cl)c3)CC2)n(-c2ccccc2)n1
[1]
  Potency: inactive
[2]
  Potency: 0.743 µM (active)
[3]
  Potency: 6.62 µM (active)
[4]
  Potency: 1.18 µM (active)
[5]
  Potency: inactive
[10]
  Potency: 372 nM (active) and 1.3 µM (active)

## COc1cc(OC2CCN(C)CC2)ccc1Nc1ncc2c(n1)n(C1CCCC1)c(=O)n2C
[1]
  Potency: inactive
[2]
  Potency: 9.35 µM (active)
[3]
  Potency: 4.69 µM (active)
[4]
  Potency: 7.43 µM (active)
[5]
  Potency: 4.69 µM (active)
[6]
  Potency: 16.6 µM (active)
[7]
  Potency: 20.9 µM (active)
[10]
  Potency: 3.72 µM (active)
